Data on 25 compounds can be found in PubChem BioAssay (Tox21).

Values joined by “and” are separate entries in the source; they are usually repeats but may differ in a detail not shown here. Equal entries are not always repeated. Records with an inconclusive call do not appear. Active and inactive are the calls of the source. Unless noted, calls come from the whole dose curve.

A short description of test [1]: qHTS assay to identify small molecule agonists of the vitamin D receptor (VDR) signaling pathway - cell viability counter screen (AID 743224; active = well fitted curve in the direction sought with a large enough effect in the repeat runs; an effect the other way counts as inactive or inconclusive; note: series mostly up to about 63 µM; nearly all actives have a fitted effect of over 50% in size). The procedure, abridged:
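CellTiter-Glo viability readout on VDR-bla cells, measured after 16 h of compound treatment at 37C in the same wells.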
(In general: In qHTS, concentration-response curves come from the screen itself.)

Test [2] in a line: qHTS assay to identify small molecule antagonists of the vitamin D receptor (VDR) signaling pathway - cell viability counter screen (AID 743225; active = well fitted curve in the direction sought with a large enough effect in the repeat runs; an effect the other way counts as inactive or inconclusive; note: nearly all actives have a fitted effect of over 50% in size). The procedure, abridged: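 Parallel cytotoxicity test: VDR-UAS-bla HEK 293T, 3 nM (final) 1-alpha,25-dihydroxyvitamin D3 with test compound, 16 h, 37C. Endpoint is CellTiter-Glo luminescence in the same wells.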
Test [3] is described as follows: qHTS assay to identify small molecule agonists of the NFkB signaling pathway - cell viability counter screen (AID 1159515). Note: series mostly up to about 61 µM; nearly all actives have a fitted effect of over 55% in size. The method in brief:
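Tox21 library compounds were tested for cytotoxicity against NFkB-bla ME-180 cells during a 5 hr exposure at 37 C. CellTiter-Glo luminescence served as the viability read-out.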

Test [4] in a line: qHTS assay to identify small molecule agonists of the endoplasmic reticulum stress response signaling pathway (AID 1159516; active = well fitted activation curve with a large enough effect in the signal ratio in the repeat runs, not every such curve was filed as active; the % refers to the signal ratio). The method in brief:
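Fluorescence at 460 and 530 nm (405 nm excitation) reports beta-lactamase from an ER stress response element in HeLa cells treated 5 hr at 37 C.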

Test [5] in a line: qHTS assay to identify small molecule agonists of the endoplasmic reticulum stress response signaling pathway - cell viability counter screen (AID 1159517). Note: series mostly up to about 61 µM; nearly all actives have a fitted effect of over 50% in size. The procedure, abridged:
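In parallel with the ESRE reporter read, cytotoxicity was scored by CellTiter-Glo luminescence (30 min, room temperature) on HeLa ESRE-bla cells dosed for 5 hr.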

The nature of test [6]: qHTS assay to identify small molecule antagonists of the retinoid-related orphan receptor gamma (ROR-gamma) signaling pathway - cell viability counter screen (AID 1159520; active = well fitted curve in the direction sought with a large enough effect in the repeat runs; an effect the other way counts as inactive or inconclusive; note: nearly all actives have a fitted effect of over 50% in size). The procedure, abridged:
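Tet-on ROR gamma CHO cells were given compounds for 2 hr, then doxycycline hyclate at 1 uM final, and incubated 16 hr at 37 C. Viability was measured as ATP content by CellTiter-Glo luminescence.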

Test [7] has as its target Nuclear receptor ROR-gamma (Homo sapiens) (UniProt P51449). The experiment in a line: qHTS assay to identify small molecule antagonists of the retinoid-related orphan receptor gamma (ROR-gamma) signaling pathway (AID 1159521; active = well fitted curve in the direction sought with a large enough effect in the repeat runs; an effect the other way counts as inactive or inconclusive; note: nearly all actives have a fitted effect of over 50% in size; note: potency is the fitted concentration of half-maximal effect). The method in brief: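 Decreased RORE-driven luciferase luminescence indicates antagonism. Tet-on RORγ CHO cells received compound, then 1 uM final doxycycline 2 h later; signal read after 16 h incubation.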

The nature of test [8]: qHTS assay to identify small molecule agonists of the AP-1 signaling pathway - cell viability counter screen (AID 1159525). Note: nearly all actives have a fitted effect of over 55% in size. The method in brief:
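Same-well cytotoxicity counter screen of the Tox21 10K library in ME-180 cells. The readout is ATP-dependent luminescence after 5 h compound treatment. Data are normalised to DMSO and tetra n-octyl ammonium bromide controls.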

Test [9] is described as follows: qHTS assay to identify small molecule agonists of the AP-1 signaling pathway (AID 1159526).
For test [10], the target named is Retinoic acid receptor RXR-alpha (Homo sapiens) (UniProt P19793). In words: qHTS assay to identify small molecule agonists of the RXR signaling pathway (AID 1159527). Note: nearly all actives have a fitted effect of over 35% in size. The method in brief: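 16 hr incubation of compound-treated RXR-alpha-UAS-bla HEK 293T cells (2% charcoal-stripped FBS, 37 C) preceded a 2 hr room-temperature LiveBLAzer FRET substrate step and blue/green fluorescence measurement.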
Chain of Retinoic acid receptor RXR-alpha (Homo sapiens) (P19793 whole entry, looked up): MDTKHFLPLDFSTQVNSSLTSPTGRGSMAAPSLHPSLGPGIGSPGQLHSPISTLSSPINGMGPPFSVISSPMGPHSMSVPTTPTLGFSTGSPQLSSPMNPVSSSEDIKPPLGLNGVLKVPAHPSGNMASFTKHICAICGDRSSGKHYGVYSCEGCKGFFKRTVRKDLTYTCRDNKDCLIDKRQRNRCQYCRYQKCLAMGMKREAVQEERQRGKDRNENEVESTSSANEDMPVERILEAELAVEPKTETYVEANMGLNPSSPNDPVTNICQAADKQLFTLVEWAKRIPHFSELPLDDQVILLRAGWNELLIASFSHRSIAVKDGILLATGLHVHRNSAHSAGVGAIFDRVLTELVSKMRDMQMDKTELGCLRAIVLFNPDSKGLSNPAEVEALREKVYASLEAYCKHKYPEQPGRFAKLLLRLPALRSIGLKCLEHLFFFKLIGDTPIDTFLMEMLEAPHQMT

On to `CC(C)OC(=O)Cc1ccccc1`, for which the Potency entry in test [1], in [2], in test [3], in [4], in test [5] and in [6] was “inactive” in each case. Also, the Potency entry in test [7], in test [8], in [9] and in test [10] was “inactive” in each case.

For the compound `CCC[N+](CCC)(CCC)CCC`, the Potency entry in [1], in test [2], in test [3], in test [4], in test [5] and in [6] was “inactive” in each case. The Potency entry in test [7], in test [8], in test [9] and in test [10] was “inactive” in each case.

Consider `CC(Cl)C(=O)O` (stereo unspecified), for which the Potency result in test [3], in [4], in [5], in [6], in [7] and in [8] was “inactive” throughout. Also, the Potency result in [9] and in [10] was “inactive” in each case.

Take `SCc1ccccc1`: the Potency entry in test [1], in test [3], in test [4], in test [5], in test [6] and in [7] was “inactive” throughout. Also, the Potency result in test [8], in [9] and in [10] was “inactive” throughout.

`Clc1ccccc1`: the Potency result in test [1], in test [3], in test [4], in [5], in [6] and in test [7] was “inactive” throughout. Also, the Potency entry in test [8], in test [9] and in test [10] was “inactive” in each case.

Regarding `C[Si](Cn1cncn1)(c1ccc(F)cc1)c1ccc(F)cc1`, the Potency entry in test [3], in test [4], in [5], in [6], in [8] and in test [9] was “inactive” in each case. The Potency entry in test [10] was “inactive”. The Potency in [7] was 31.6 µM (active) and 43.3 µM (active).

For the compound `NNCCO`, the Potency result in test [1], in test [3], in [4], in test [5], in test [6] and in test [7] was “inactive” each time. The Potency result in test [8], in test [9] and in test [10] was “inactive” in each case.

As to `CCc1ccccc1N`, the Potency entry in [1], in test [2], in [3], in test [4], in [5] and in [6] was “inactive” each time. Also, the Potency entry in [7], in test [8], in test [9] and in test [10] was “inactive” each time.

As to `Nc1cc(Cl)cc(C(=O)O)c1Cl`, the Potency result in test [1], in [3], in test [4], in test [5], in test [6] and in test [7] was “inactive” throughout. Also, the Potency result in test [8], in test [9] and in [10] was “inactive” each time.

Turning to `O=C(O)c1cc(Cl)ccc1Cl`, the Potency entry in test [1], in test [3], in test [4], in test [5], in [6] and in [7] was “inactive” each time. Besides, the Potency result in [8], in test [9] and in test [10] was “inactive” each time.

On to `C[C@H]1[C@@H]2Cc3ccc(O)cc3[C@@]1(C)CCN2C`, for which the Potency result in test [3], in test [4], in [5], in [6], in test [7] and in [8] was “inactive” throughout. Moreover, the Potency result in test [9] and in test [10] was “inactive” each time.

For the compound `C[C@H]1O[C@H](OC2[C@@H](O)[C@@H](O)C(O)[C@H](O)[C@H]2O)[C@@H](N)C[C@@H]1N=C(N)C(=O)O` (stereo partly specified), the Potency result in [1], in test [2], in test [3], in test [4], in test [5] and in test [6] was “inactive” in each case. The Potency entry in test [7], in [8], in test [9] and in test [10] was “inactive” in each case.

For the compound `CCC1(CC)C(=O)NC(=O)NC1=O`, the Potency entry in test [1], in test [3], in [4], in [5], in [6] and in test [7] was “inactive” throughout. The Potency result in [8], in [9] and in test [10] was “inactive” each time.

Regarding `CN(C)C(=O)Nc1cccc(OC(=O)NC(C)(C)C)c1`, the Potency result in [1], in test [2], in [3], in test [4], in [5] and in test [6] was “inactive” throughout. In addition, the Potency entry in test [7], in [8], in test [9] and in test [10] was “inactive” in each case.

For the compound `CC(C)CCON=O`, the Potency entry in test [1], in test [2], in test [3], in test [4], in test [5] and in test [6] was “inactive” throughout. In addition, the Potency result in test [7], in [8], in test [9] and in test [10] was “inactive” in each case.

Turning to `O=C=NC1CCCCC1`, the Potency entry in test [2], in test [3], in test [4], in test [5], in test [6] and in test [7] was “inactive” each time. Further, the Potency result in test [8], in test [9] and in test [10] was “inactive” in each case.

Take `CCOP(=S)(OCC)Oc1ccc(S(C)=O)cc1` (stereo unspecified): the Potency result in test [1], in [2], in test [3], in test [4], in test [5] and in test [6] was “inactive” throughout. Besides, the Potency entry in [7], in [8], in test [9] and in test [10] was “inactive” throughout.

`C[C@]12C=CC3=C4CCC(=O)C=C4CC[C@H]3[C@@H]1CC[C@@H]2O`: the Potency result in test [1], in test [2], in [3], in test [4], in test [5] and in test [6] was “inactive” each time. Further, the Potency entry in test [7], in test [8] and in test [9] was “inactive” in each case.

Consider `CCC1(CCC(C)C)C(=O)NC(=O)NC1=O`, for which the Potency entry in test [1], in test [2], in test [3], in test [4], in test [5] and in test [6] was “inactive” throughout. For the same compound, the Potency entry in test [7], in test [8], in test [9] and in [10] was “inactive” in each case.

As to `COc1cc(CC(C)N)c(OC)cc1Br` (stereo unspecified), the Potency result in test [1], in test [2], in test [3], in test [4], in [5] and in [6] was “inactive” throughout. Further, the Potency entry in test [7], in test [8] and in test [9] was “inactive” throughout.

In the case of `FC(F)OC(F)(F)C(F)Cl` (stereo unspecified), the Potency result in test [2], in test [3], in test [4], in [5], in test [6] and in [7] was “inactive” throughout. Besides, the Potency entry in test [8], in [9] and in [10] was “inactive” throughout.

Consider `O=C(O)CCCOc1ccc(Cl)cc1Cl`, for which the Potency result in test [1], in test [2], in test [3], in test [4], in [5] and in test [6] was “inactive” throughout. Besides, the Potency result in test [7], in test [8] and in test [9] was “inactive” throughout.

With `CC(C)(c1ccccc1)c1cc(-n2nc3ccccc3n2)c(O)c(C(C)(C)c2ccccc2)c1`, the Potency entry in [1], in test [2], in [3], in [4], in [5] and in test [6] was “inactive” in each case. The Potency entry in test [7], in [8], in test [9] and in test [10] was “inactive” throughout.

For `C=CCN1C[C@H](C)N([C@H](c2ccc(C(=O)N(CC)CC)cc2)c2cccc(OC)c2)C[C@H]1C`, the Potency result in test [2], in test [3], in [4], in test [5], in test [6] and in [7] was “inactive” each time. Moreover, the Potency entry in test [8], in test [9] and in test [10] was “inactive” each time.

As to `CCCBr`, the Potency result in test [1], in test [2], in test [3], in test [4], in test [5] and in test [6] was “inactive” in each case. For the same compound, the Potency result in test [7], in test [8] and in test [9] was “inactive” each time.
